# In PubChem BioAssay (NCI):
# About 79,000 compounds went through this panel and 15% of them were active in at least one assay; those are over-represented in the sample as a whole. Calls of active or inactive are those of the source. No stated cut-off is given here; in the data, active means growth inhibition above about 70%; inactive means the rest.
# Test: NCI Yeast Anticancer Drug Screen. Data for the mec2-1 strain (AID 157)
# Settings: S. cerevisiae mec2-1 strain, at 50.0 µM, stronger effect = higher value
# Summary of the method: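 Yeast mec2-1 mutant treated with compound. Readout: growth inhibition vs vehicle controls.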
row,Structure (SMILES),growth inhibition
1,Cc1ccc(S(=O)(=O)/N=C2\CCN(S(=O)(=O)c3ccccc3)N2S(=O)(=O)c2ccc(C)cc2)cc1,15.5% (inactive)
2,C=C1C(OC(C)=O)CC(OC(C)=O)C2(C)C(OC(C)=O)C(OC(C)=O)C3=C(C)C(OC(=O)/C=C/c4ccccc4)CC(C(OC(C)=O)C12)C3(C)C (stereo not given),-12.1% (inactive)
3,CCN(CC)c1nc(Cl)nc(C(N)=O)c1N,-8.25% (inactive)
4,CO/N=C(\C(=O)N(C)n1cnnc1)c1csc(NC(c2ccccc2)(c2ccccc2)c2ccccc2)n1,13.2% (inactive)
5,CC(=O)NNC(=S)N/C=C(\C#N)C(=O)c1ccc2ccccc2c1,-22.2% (inactive)
6,CCCCCCCCC(=O)c1ccc(N=Nc2ccc(OCC)cc2)cc1,12.9% (inactive)
7,CCC(CCCN)Nc1cc(OC)cc2c(C)ccnc12 (stereo not given),-3.1% (inactive)
8,COc1ccc2cc(NC(=O)N/N=C\c3ccc(Cl)cc3)ccc2c1,8.9% (inactive)
9,CSc1ccc(NC(=O)Nc2cc(C)c(C)cc2C)cc1,2.1% (inactive)
10,CC1(C)C2CCC(=O)C1CC2 (stereo not given),14.2% (inactive)
11,C=C(Br)CN=CN(C)C,1.35% (inactive)
12,CC12CCC(CC1)C2(C)C,0.3% (inactive)
13,O=C(OC1CCCC1OC(=O)c1ccccc1)c1ccccc1 (stereo not given),9.6% (inactive)
14,ClCCCc1ccccc1C1=NCCc2ccccc21,19% (inactive)
15,Cc1cc(Cl)cc(C(=O)O)c1O,-9.25% (inactive)
16,CC(=O)n1cc2cc([N+](=O)[O-])ccc2n1,-13.6% (inactive)
17,COc1ccc2ccc3c(c2c1)C(=O)C(CC(N)=O)C3 (stereo not given),1.2% (inactive)
18,CC1CCC2(CC1)CC(=O)N(N1CCCCC1)C2=O (stereo not given),10.8% (inactive)
19,NC(=S)N/N=C/c1ccc(Cl)cc1Cl,42.5% (inactive)
20,O=C(O)c1ccc(C(=O)O)nc1,-4.75% (inactive)

row,Structure (SMILES),growth inhibition
1,CC(=O)/C=C/C=C\C=C/N=C(c1ccccc1)c1ccccc1,-1.1% (inactive)
2,Cc1ccc(S(=O)(=O)OC(F)(F)C(F)(F)F)cc1,5.05% (inactive)
3,Cc1ccc(NC(=O)CC/C(CC(=O)C(C)(C)C)=N/NC(=O)C(N)=O)cc1C,-9.95% (inactive)
4,CN(C)c1ccc(N=Nc2cccc3ncccc23)cc1,26.6% (inactive)
5,COC(=O)c1ccc(SCCC(C)=O)cc1,5.3% (inactive)
6,CCSC(SCC)C(O)C(O)C(O)C(C)O (stereo not given),1.55% (inactive)
7,CC(=O)c1cccc(NC(=O)N(C)C2CCCCC2)c1,13.7% (inactive)
8,CCOC(=O)CC(=O)C(=O)NNC1=NCCCN1,-5.35% (inactive)
9,COc1cc([C@@H]2OC(=O)C3C2C(=O)O[C@H]3c2ccc(O)c(OC)c2)ccc1O (stereo not given in full),14.2% (inactive)
10,Cc1csc(C)[n+]1CC(=O)c1ccccc1,-5.45% (inactive)
11,COC1/C=C/OC2(C)Oc3c(C)c(O)c4c(O)c(c5c(nc(-c6ccco6)n5-c5ccccc5)c4c3C2=O)NC(=O)/C(C)=C\C=C\C(C)C(O)C(C)C(O)C(C)C(OC(C)=O)C1C (stereo not given),-13.8% (inactive)
12,COc1cc(C=O)ccc1OC(=O)Nc1cc(Cl)ccc1C,6.7% (inactive)
13,CCOC([O-])=N/C(=N/[n+]1ccc(C)cc1)c1ccccc1,5.55% (inactive)
14,Cc1ccc(S(=O)(=O)N/N=C(\c2nc3ccc([N+](=O)[O-])cc3[nH]c2=O)C(O)c2ccccc2Cl)cc1 (stereo not given),-9.35% (inactive)
15,O=[N+]([O-])C1(CO)COC2(OC1)c1ccccc1-c1ccccc12,-7.2% (inactive)
16,O=C1c2ccccc2-c2nc(/C=C/c3ccccc3)cc3c2c1nc1ccccc13,6.2% (inactive)
17,Clc1nc(-c2ccccc2)nc2ccccc12,-17.6% (inactive)
18,CCOc1cc(C)c2cccc(C)c2n1,-0.35% (inactive)
19,Cc1ncc([N+](=O)[O-])n1CCNC(=O)CCCn1cnc([N+](=O)[O-])n1,-34% (inactive)
20,Cc1cc(OC(=O)c2ccccc2)cc(C)c1OC(=O)c1ccccc1,2.9% (inactive)

# Test: NCI Yeast Anticancer Drug Screen. Data for the sgs1 mgt1 strain (AID 161);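 further: 0% = growth of cultures given vehicle only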
# Settings: S. cerevisiae sgs1 mgt1 strain, at 50.0 µM, stronger effect = higher value
# Summary of the method: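 Read-out: growth inhibition vs vehicle controls. Cells: mutant yeast strain deficient in DNA damage repair.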
row,Structure (SMILES),growth inhibition
1,Cc1ccc(S(=O)(=O)/N=C2\CCN(S(=O)(=O)c3ccccc3)N2S(=O)(=O)c2ccc(C)cc2)cc1,14.3% (inactive)
2,C=C1C(OC(C)=O)CC(OC(C)=O)C2(C)C(OC(C)=O)C(OC(C)=O)C3=C(C)C(OC(=O)/C=C/c4ccccc4)CC(C(OC(C)=O)C12)C3(C)C (stereo not given),5.6% (inactive)
3,CCN(CC)c1nc(Cl)nc(C(N)=O)c1N,-10.4% (inactive)
4,CO/N=C(\C(=O)N(C)n1cnnc1)c1csc(NC(c2ccccc2)(c2ccccc2)c2ccccc2)n1,11.8% (inactive)
5,CC(=O)NNC(=S)N/C=C(\C#N)C(=O)c1ccc2ccccc2c1,-12.7% (inactive)
6,CCCCCCCCC(=O)c1ccc(N=Nc2ccc(OCC)cc2)cc1,-5.5% (inactive)
7,CCC(CCCN)Nc1cc(OC)cc2c(C)ccnc12 (stereo not given),1.75% (inactive)
8,COc1ccc2cc(NC(=O)N/N=C\c3ccc(Cl)cc3)ccc2c1,26.9% (inactive)
9,CSc1ccc(NC(=O)Nc2cc(C)c(C)cc2C)cc1,6.75% (inactive)
10,CC1(C)C2CCC(=O)C1CC2 (stereo not given),-22.6% (inactive)
11,C=C(Br)CN=CN(C)C,10.9% (inactive)
12,CC12CCC(CC1)C2(C)C,0.15% (inactive)
13,O=C(OC1CCCC1OC(=O)c1ccccc1)c1ccccc1 (stereo not given),1.6% (inactive)
14,ClCCCc1ccccc1C1=NCCc2ccccc21,-14.5% (inactive)
15,Cc1cc(Cl)cc(C(=O)O)c1O,0.1% (inactive)
16,CC(=O)n1cc2cc([N+](=O)[O-])ccc2n1,-1.15% (inactive)
17,COc1ccc2ccc3c(c2c1)C(=O)C(CC(N)=O)C3 (stereo not given),-10.7% (inactive)
18,CC1CCC2(CC1)CC(=O)N(N1CCCCC1)C2=O (stereo not given),26.8% (inactive)
19,NC(=S)N/N=C/c1ccc(Cl)cc1Cl,35.9% (inactive)
20,O=C(O)c1ccc(C(=O)O)nc1,0.95% (inactive)

row,Structure (SMILES),growth inhibition
1,CC(=O)/C=C/C=C\C=C/N=C(c1ccccc1)c1ccccc1,-2.7% (inactive)
2,Cc1ccc(S(=O)(=O)OC(F)(F)C(F)(F)F)cc1,7.95% (inactive)
3,Cc1ccc(NC(=O)CC/C(CC(=O)C(C)(C)C)=N/NC(=O)C(N)=O)cc1C,10.5% (inactive)
4,CN(C)c1ccc(N=Nc2cccc3ncccc23)cc1,67.5% (inactive)
5,COC(=O)c1ccc(SCCC(C)=O)cc1,-12.1% (inactive)
6,CCSC(SCC)C(O)C(O)C(O)C(C)O (stereo not given),4% (inactive)
7,CC(=O)c1cccc(NC(=O)N(C)C2CCCCC2)c1,-3.65% (inactive)
8,CCOC(=O)CC(=O)C(=O)NNC1=NCCCN1,-20.1% (inactive)
9,COc1cc([C@@H]2OC(=O)C3C2C(=O)O[C@H]3c2ccc(O)c(OC)c2)ccc1O (stereo not given in full),9.25% (inactive)
10,Cc1csc(C)[n+]1CC(=O)c1ccccc1,-8.4% (inactive)
11,COC1/C=C/OC2(C)Oc3c(C)c(O)c4c(O)c(c5c(nc(-c6ccco6)n5-c5ccccc5)c4c3C2=O)NC(=O)/C(C)=C\C=C\C(C)C(O)C(C)C(O)C(C)C(OC(C)=O)C1C (stereo not given),-19.8% (inactive)
12,COc1cc(C=O)ccc1OC(=O)Nc1cc(Cl)ccc1C,10.8% (inactive)
13,CCOC([O-])=N/C(=N/[n+]1ccc(C)cc1)c1ccccc1,-3.45% (inactive)
14,Cc1ccc(S(=O)(=O)N/N=C(\c2nc3ccc([N+](=O)[O-])cc3[nH]c2=O)C(O)c2ccccc2Cl)cc1 (stereo not given),11.6% (inactive)
15,O=[N+]([O-])C1(CO)COC2(OC1)c1ccccc1-c1ccccc12,-21.6% (inactive)
16,O=C1c2ccccc2-c2nc(/C=C/c3ccccc3)cc3c2c1nc1ccccc13,8.6% (inactive)
17,Clc1nc(-c2ccccc2)nc2ccccc12,-18.2% (inactive)
18,CCOc1cc(C)c2cccc(C)c2n1,-13.6% (inactive)
19,Cc1ncc([N+](=O)[O-])n1CCNC(=O)CCCn1cnc([N+](=O)[O-])n1,-15.8% (inactive)
20,Cc1cc(OC(=O)c2ccccc2)cc(C)c1OC(=O)c1ccccc1,0.1% (inactive)
